# Pol beta inh = DNA polymerase beta (human) inhibition; AID 485314; hit rate 1.3% among 340,000; Pol beta primer extension/strand displacement, fluorescence kinetic; Potency, µM (top dose mostly 114 µM), actives largely listed as inhibitors
#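 Kinetic readout of DNA synthesis with strand displacement by Pol beta. Compound and 10 nM enzyme sit 15 min at room temperature; 50 nM substrate starts the reaction, read immediately and at 10 min.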
# Pol iota inh = blocks human DNA polymerase iota activity; Q9UNA4; hit rate 1% among 390,000; Pol iota fluorescent replication assay, 10 min; AID 588590; Potency, µM (series often up to 115 µM), most hits filed as inhibitors
#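 Pol iota at 10 nM preincubated 15 min with compounds at room temperature; reaction started with fluorescent substrate, 50 nM final. Fluorescence read kinetically at 0 and 10 min; buffer-only wells as negative control.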
# Pol eta inh-1 = inhibitors of human DNA polymerase eta. Q9Y253. recombinant Pol eta, fluorescent DNA replication assay. Potency, µM (top dose mostly 114 µM), actives largely listed as inhibitors. hit rate 1.2% among 390,000. AID 588591
#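 Pol eta at 10 nM preincubated with compounds 15 min at room temperature; reaction started with fluorescent substrate (50 nM final) and read kinetically at 0 and 10 min.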
# WRN helicase inh-1 = WRN helicase (human) inhibition. Q14191. WRN helicase unwinding, fluorescent forked duplex, kinetic. Potency, µM (titrated, usually from 114 µM), most hits filed as inhibitors. hit rate 0.46% among 360,000; further: nearly all actives have a fitted effect of over 55% in size
#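 Fluorescence dequenching readout, ex 525 nm/em 598 nm, kinetic mode: forked duplex DNA (100 nM final) with adjacent fluorophore and quencher unwound by WRN (20 nM final) with 2 mM ATP. Compound preincubation 15 min, room temperature.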
# FEN1 inh-1 = inhibitors of human flap endonuclease 1. AID 588795. hit rate 0.35% among 390,000. Potency, µM (highest dose often 114 µM), hits mostly inhibitors. Recombinant FEN1 flap cleavage, fluorescence, 15 min; further: nearly all actives have a fitted effect of over 65% in size
#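 FEN1 at 10 nM, compound pretreatment for 15 min (room temperature), 50 nM final substrate to initiate; endpoint reads at 0 and 15 min; DMSO-only plates used as vehicle background.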
# Pol kappa inh-1 = inhibitors of human DNA polymerase kappa. Q9UBT6. purified Pol kappa, fluorescent DNA synthesis assay, 10 min. Potency, µM (top dose mostly 107 µM), hits mostly inhibitors. hit rate 0.53% among 400,000. AID 588579
#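 Enzyme at 10 nM met test compounds for 15 min at room temperature. Substrate addition (50 nM final) began the reaction, which was monitored by fluorescence at 0 and 10 min.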
# Pol kappa inh-2 = confirmation of human DNA polymerase kappa inhibitors | hit rate 76% among 920 | shares compounds with Pol eta inh-1 | purified Pol-kappa, fluorescent strand-displacement substrate | Potency, µM, actives largely listed as inhibitors
# Pol eta inh-2 = confirmation of human DNA polymerase eta inhibitors; shares compounds with Pol eta inh-1; Pol eta primer extension, TAMRA/BHQ fluorescence, 10 min; Potency, µM, actives largely listed as inhibitors; hit rate 64% among 2,600
# FEN1 inh-2 = FEN1 inhibition, cherry-pick retest | shares compounds with FEN1 inh-1 | FEN1 flap cleavage, TAMRA/BHQ2 fluorogenic DNA substrate | Potency, µM, usual class: inhibitors | hit rate 79% among 880 | AID 720498; further: nearly all actives have a fitted effect of over 60% in size
# WRN helicase inh-2 = confirmation of human WRN helicase inhibitors | WRN helicase DNA unwinding, fluorescence kinetic | Potency, µM (doses to about 57.1 µM), hits mostly inhibitors | AID 720497 | shares compounds with WRN helicase inh-1 | hit rate 63% among 610; further: nearly all actives have a fitted effect of over 65% in size
# TO DNA binding = binds DNA, flagged in WRN inhibitor counterscreen; thiazole orange DNA binding displacement, fluorescence; shares compounds with WRN helicase inh-1; AID 720499; Potency, µM (top dose mostly 57.1 µM), actives largely listed as inhibitors; hit rate 10% among 610;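 further: drop in dye fluorescence marks compound binding to DNA; nearly all actives have a fitted effect of over 60% in size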
# BLM counter = blocks human BLM helicase in WRN counterscreen. AID 720503. Potency, µM (series often up to 57.1 µM), most hits filed as inhibitors. hit rate 60% among 610. Recombinant BLM helicase DNA unwinding, red fluorescence. shares compounds with WRN helicase inh-1; further: nearly all actives have a fitted effect of over 60% in size
# Hits are given with their value; - = inactive; ? = inconclusive; . = no result shown; [ ] = another dose, or the depositor's remark. Only some compounds are listed: those with a hit (about 2.4% of all), similar ones and a draw of the others. The call rests on the fitted dose curve; in most records, active means well fitted curve in the direction sought with a large enough effect; inconclusive means small, poorly fitted or top-dose-only effect, or another doubt; inactive means no such curve, though single readings can be large; an effect the other way counts as inactive or inconclusive.
SMILES,Pol beta inh,Pol iota inh,Pol eta inh-1,WRN helicase inh-1,FEN1 inh-1,Pol kappa inh-1,Pol eta inh-2,WRN helicase inh-2,TO DNA binding,BLM counter,others
Nc1ccc2ccc3cccc[n+]3c2c1,-,-,?,-[11.6 µM],50µM,-,.,.,.,.,FEN1 inh-2=?
CC(C)C[C@H](NC(=O)CNC(=O)[C@H](CCC(N)=O)NC(=O)[C@H](Cc1ccc(O)cc1)NC(=O)[C@@H](NC(=O)[C@H](Cc1ccc(O)cc1)NC(=O)CNC(=O)[C@@H](N)CCCN=C(N)N)C(C)C)C(=O)O,.,.,.,.,.,-,.,.,.,.,
O=C1NC(=O)N(c2ccccc2)C(=O)/C1=C\c1ccc([N+](=O)[O-])s1,?,?,10µM,28µM,32µM,28µM,34,?,-,17µM,FEN1 inh-2=19
N#Cc1c(-c2csc(-c3no[n+]([O-])c3C#N)c2)no[n+]1[O-],.,.,.,.,.,.,?,?,-,?,
Cc1ccccc1-n1c(O)c(/C=C/C=Nc2ccccc2)c(=O)[nH]c1=O,-,79µM,?,?,-,-,.,.,.,.,FEN1 inh-2=85
CC1CC(C)C(=O)[C@H](C(O)CC2CC(=O)NC(=O)C2)C1 (some centres undefined),.,.,.,.,.,-,.,.,.,.,
Cc1cccc(O)c1,.,.,.,.,.,-,.,.,.,.,
Cn1cccc1/C=C1\C(=O)NC(=O)N(Cc2ccccc2)C1=O,?,22µM,35µM,?,-,50µM,?,?,-,?,
O=C1C(=O)c2cccc3cccc1c23,-,-,-,-,-,-,.,.,.,.,
CN1CCC(N(C)c2nc(-c3ccc([N+](=O)[O-])cc3)nc3ccccc23)CC1,11µM,?,-,-,35µM,-,.,.,.,.,FEN1 inh-2=34
CCN(CC)c1ccc(/C=C2\C(=O)NC(=O)N(Cc3ccco3)C2=O)cc1,?,20µM,22µM,28µM,?,79µM,?,?,-,?,Pol kappa inh-2=34
O=C1NC(=S)NC(=O)C1=Cc1cccc2cc3ccccc3cc12,-,35µM,50µM,?,?,-,?,?,-,?,
Cc1cccc(C)c1OCc1n[nH]c(=S)n1N,-,-,-,-,-,-,.,.,.,.,
O=C(Cc1ccccc1)OCc1ccccc1,.,-,-,-,-,-,.,.,.,.,
COC(=O)Cn1cc(/C=C2\C(=O)NC(=O)N(c3ccccc3)C2=O)c2ccccc21,-,?,-,-,?,-,.,.,.,.,
CC(=O)Nc1cc([As](=O)(O)O)ccc1O,-,?,-,-,-,-,.,.,.,.,
CC1=C(O)C(=O)C=C2C1=CC=C1C2(C)CCC2(C)C3CC(C)(C(=O)O)CCC3(C)CCC12C (centres undefined),.,3.5µM,7.9µM,25µM,40µM,32µM,34,?,-,22µM,
O=C(c1ccccc1)c1ccc2nc(N3CCN(c4ccc(F)cc4)CC3)c3nncn3c2c1,-,-,-,.,-,-,.,.,.,.,
CC(=O)N1CC[N+](C)(C)CC1,.,.,.,.,.,-[19.4 µM],.,.,.,.,
CN1CCc2nc3sc(C#N)c(N)c3c(-c3cccs3)c2C1,-,-,-,-,?,-,.,.,.,.,FEN1 inh-2=?
CN(C)c1ccc(C=C2C(=O)NC(=S)NC2=O)cc1[N+](=O)[O-],?,-,-,?,-,-,.,.,.,.,
